# Measured values: PubChem BioAssay
# The source made the active and inactive calls.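 How the source made its calls, unless noted: active means inhibition at or above 50% at 10 µM; inactive means inhibition below 50%.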
# Experiments:
# [1] = inhibitors of TNFa-induced NFkB p65 translocation, primary screen, imaging, HUVEC, MLSMR starter and 10KST1 sets (AID 438;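 active means inhibition above 20% together with a positive visual image hit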;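 further: compound added about 3h40 before a 20 min TNFalpha stimulation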;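 on inhibition: signal is the nuclear over cytoplasmic p65 intensity ratio per well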); settings: HUVEC TNFa-induced p65 nuclear translocation; cell count: measured here: nuclei count (cytotoxicity indicator), at 2.08 µM; inhibition: at 2 µM, stronger effect = higher value, 0% TNFa-plus-vehicle, 100% no-TNFa wells
# [2] = reduction of polyQ htt aggregates in cells – imaging, exon1htt(103Q)mCFP cells, high-content imaging, primary screen (AID 483;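 active means visual image review flags a hit and inhibition of aggregation exceeds 20%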;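 further: compound exposure lasted 3 days before fixation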;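 on nuclei count: percent of the per-plate median nuclei count of sample wells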); settings: exon1htt(103Q)mCFP cell line, aggregate imaging, at 2 µM; inhibition of aggregation: stronger effect = higher value; nuclei count: measured here: cell count, toxicity
# [3] = endothelial E-selectin expression blockers – imaging, HUVEC, immunofluorescence, MLSMR starter and 10KST1 sets, primary screen (AID 487;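 active means visually confirmed hit in the image check and inhibition above 20%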;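 on inhibition: signal is fraction of cell area covered by stained E-selectin grains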;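 on nuclei count: 100% = median nuclei count of all wells on the same plate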); settings: HUVEC TNFalpha-induced E-selectin immunofluorescence imaging, at 2 µM; inhibition: stronger effect = higher value; nuclei count: measured here: cell number, toxicity
# [4] = target: Voltage-gated potassium channel subunit beta-2 (Rattus norvegicus) (UniProt P62483); assay: inhibitors of rat Kvbeta2 reductase activity – biochemical, NADPH fluorescence, primary screen (AID 622;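 active means fluorescence slope higher than the sample average by over 3 SD, cut at about -0.22 in these data, passing the limit was not always enough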;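 further: slope of raw intensity against log time taken from 70 to 1610 s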); settings: recombinant KvBeta, 4-cyanobenzaldehyde reduction, at 10 µM, stronger effect = higher value
# [5] = target: Voltage-gated potassium channel subunit beta-2 (Rattus norvegicus) (UniProt P62483); assay: enhancers of rat Kvbeta2 NADPH turnover – biochemical, NADPH fluorescence, primary screen (AID 623;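 active means NADPH fluorescence slope more negative than the mean of all samples by about 3 SD, 99.7% confidence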;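 further: fluorescence intensity change per second fitted from 20 to 320 s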); settings: Recombinant KvBeta, NADPH fluorescence decrease slope, 10 min; at 10 µM; stronger effect = lower value
# [6] = target: Alpha-2C adrenergic receptor (Homo sapiens) (UniProt P18825); assay: compounds altering alpha2C-coupled GIRK flux – cell-based, HEK293 alpha2C/GIRK1/2, thallium flux, primary screen (AID 624;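 active means fluorescence slope after compound addition differing from the mean of all screened samples at 99.7% confidence, in either direction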;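 further: slope of fluorescence ratio to pre-addition baseline per second over 15 to 24 s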); settings: thallium flux BTC fluorescence, at 10 µM, actives lie on both sides
# [7] = blockers of RIG-like receptor reporter activation – cell-based, Sendai virus stimulus, luciferase, 10K MLSCN set, TLR/RLR signaling modifier project, primary screen (AID 602276); settings: HEK293 RL24 IRF3 luciferase reporter, at 10 µM, stronger effect = higher value;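 further: firefly luciferase from ISG56 promoter only with Renilla not read in this screen; 0% = Sendai virus plus DMSO and 100% = medium plus DMSO without virus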
# [8] = TLR3 IRF3 reporter activation blockers – cell-based, poly I:C stimulus, luciferase, 10K MLSCN set, primary screen (AID 602277;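 active means inhibition of the reporter signal at or above 50%; inactive means inhibition below 50%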); settings: HEK293-TLR3 RL24 IRF3 luciferase reporter, at 10 µM, stronger effect = higher value
# Sequence of Voltage-gated potassium channel subunit beta-2 (Rattus norvegicus) (P62483 whole entry, looked up): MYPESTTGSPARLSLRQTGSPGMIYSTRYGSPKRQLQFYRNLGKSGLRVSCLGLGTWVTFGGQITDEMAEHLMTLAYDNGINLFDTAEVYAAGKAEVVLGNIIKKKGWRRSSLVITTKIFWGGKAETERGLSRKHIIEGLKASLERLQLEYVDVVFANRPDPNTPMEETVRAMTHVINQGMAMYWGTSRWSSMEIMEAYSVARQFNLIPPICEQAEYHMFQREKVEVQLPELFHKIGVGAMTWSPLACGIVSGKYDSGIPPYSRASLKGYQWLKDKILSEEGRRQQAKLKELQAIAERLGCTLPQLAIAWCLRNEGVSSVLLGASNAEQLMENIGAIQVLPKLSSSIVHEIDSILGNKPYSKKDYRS
# Sequence of Alpha-2C adrenergic receptor (Homo sapiens) (P18825 whole entry, looked up): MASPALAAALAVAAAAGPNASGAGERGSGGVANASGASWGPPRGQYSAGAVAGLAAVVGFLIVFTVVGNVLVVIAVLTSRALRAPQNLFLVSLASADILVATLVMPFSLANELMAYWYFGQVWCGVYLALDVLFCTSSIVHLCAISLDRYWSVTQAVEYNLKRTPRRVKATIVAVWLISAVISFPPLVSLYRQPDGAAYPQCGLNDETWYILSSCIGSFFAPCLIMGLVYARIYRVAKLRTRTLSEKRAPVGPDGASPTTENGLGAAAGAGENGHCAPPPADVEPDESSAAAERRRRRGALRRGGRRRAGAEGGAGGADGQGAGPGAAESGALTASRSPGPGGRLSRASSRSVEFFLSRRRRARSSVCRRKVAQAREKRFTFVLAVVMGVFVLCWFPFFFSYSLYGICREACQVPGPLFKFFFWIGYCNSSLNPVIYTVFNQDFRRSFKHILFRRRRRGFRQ
SMILES,cell count [1],inhibition [1],inhibition of aggregation [2],nuclei count [2] [%],inhibition [3],nuclei count [3] [%],fluorescence slope [4],NADPH fluorescence slope [5],slope [6],inhibition [7],inhibition [8]
CCOc1ccc(N(C(C)=O)C2C=CS(=O)(=O)C2)cc1 (centres undefined),610,-0.2% (inactive),-4.3% (inactive),104,-4% (inactive),139,-0.496 (inactive),-1.8e-05 (inactive),0.00613 (inactive),3.45% (inactive),19.5% (inactive)
O=C(CCN1C(=O)C2C3C=CC(C3)C2C1=O)NC1CCCc2ccccc21 (centres undefined),411,7.3% (inactive),4.3% (inactive),104,-138% (inactive),104,-0.441 (inactive),-1.7e-05 (inactive),0.00567 (inactive),10.7% (inactive),30.7% (inactive)
CC1CCC(NC(=O)C2(C)CCC(=O)N2Cc2cccnc2)CC1 (centres undefined),890,-5.2% (inactive),18.3% (inactive),70.4,-7.7% (inactive),101,-0.598 (inactive),-1.4e-05 (inactive),0.00748 (inactive),1.39% (inactive),32.6% (inactive)
CCCN(CCC)S(=O)(=O)c1ccc(NS(C)(=O)=O)cc1,399,3.4% (inactive),-3% (inactive),108,-126% (inactive),107,-0.391 (inactive),1e-05 (inactive),0.00362 (inactive),6.07% (inactive),12.8% (inactive)
COc1ccc(CN(C(=O)c2oc3ccccc3c2C)C2CCS(=O)(=O)C2)cc1 (centres undefined),592,1.7% (inactive),7.1% (inactive),87.3,-5.9% (inactive),102,-0.444 (inactive),2.9e-05 (inactive),0.00692 (inactive),-2.17% (inactive),8.82% (inactive)
CCOc1ccccc1C(=O)NC(C)c1ccc2c(c1)OCO2 (centres undefined),368,0.8% (inactive),0.3% (inactive),122,-6.7% (inactive),92.4,-0.523 (inactive),-5.4e-05 (inactive),0.00595 (inactive),15.1% (inactive),-8.04% (inactive)
CCOC(=O)c1cnn(-c2sc(C(=O)OCC)c(C)c2C(=O)OCC)c1N,451,-1.9% (inactive),-35.1% (inactive),99.7,-5.8% (inactive),115,-0.517 (inactive),2.2e-05 (inactive),0.00627 (inactive),7.68% (inactive),-49.4% (inactive)
COc1ccc2cc(C(c3nnnn3C3CCCCC3)N3CCCCCC3)c3nnnn3c2c1 (centres undefined),828,-6.7% (inactive),-7.5% (inactive),108,-10.3% (inactive),114,-0.444 (inactive),-3.1e-06 (inactive),0.00937 (inactive),7.67% (inactive),-2.36% (inactive)
CCCn1c(C)nc2c(c1=O)c1nc3ccccc3nc1n2CCc1ccccc1,470,-3.1% (inactive),6.9% (inactive),100,-102% (inactive),222,-0.303 (inactive),2.6e-05 (inactive),0.00428 (inactive),3.36% (inactive),0.543% (inactive)
O=C(CSc1nnc(CNC(=O)c2cccs2)o1)Nc1cccc(C(F)(F)F)c1,262,3.8% (inactive),-12.8% (inactive),78.7,-14.2% (inactive),111,-0.379 (inactive),-5.5e-05 (inactive),0.00592 (inactive),6.93% (inactive),19.8% (inactive)
Cc1nc2sc(C(c3ccc(Br)cc3)N3CC(C)OC(C)C3)c(O)n2n1 (centres undefined),260,-5.4% (inactive),-0.8% (inactive),106,-6.9% (inactive),114,-0.437 (inactive),-6.3e-05 (inactive),0.00564 (inactive),4.21% (inactive),17.4% (inactive)
CCOC(=O)c1c(C)oc2c1c1c(c3ccccc32)OCN(Cc2cccnc2)C1,499,-2.1% (inactive),8.8% (inactive),100,-8.4% (inactive),104,-0.367 (inactive),1.6e-05 (inactive),0.00433 (inactive),-1.25% (inactive),15.3% (inactive)
O=c1c2ccccc2nc(SCc2cccc(F)c2)n1Cc1ccco1,361,-3.4% (inactive),4.4% (inactive),87.4,-37.1% (inactive),91.3,-0.37 (inactive),2.5e-05 (inactive),0.0116 (inactive),9.34% (inactive),4.77% (inactive)
Cc1ccc(-n2ncc(C(=O)N3CCc4ccccc4C3)c2NC(=O)c2ccco2)cc1C,425,10.2% (inactive),-0.3% (inactive),100,0.3% (inactive),114,-0.415 (inactive),-9.8e-05 (inactive),0.00658 (inactive),2.03% (inactive),20.1% (inactive)
COC(=O)c1sc2ccccc2c1NC(=O)c1cccs1,729,16.4% (inactive),21.4% (inactive),101,1.4% (inactive),99.1,-0.551 (inactive),-2.2e-05 (inactive),0.00536 (inactive),-16.8% (inactive),-27.9% (inactive)
CCCN(CCC)CCNC(=O)c1cc2c(=O)n(C)c3ccccc3c2n1C,627,0% (inactive),-18.3% (inactive),109,-57.7% (inactive),112,-0.456 (inactive),-7.5e-05 (inactive),0.00528 (inactive),27.9% (inactive),68.2% (active)
COc1ccc(C)cc1NC(=O)CCC(=O)Nc1ccc2nc(N3CCN(C)CC3)cc(C)c2c1,623,1.5% (inactive),-9.5% (inactive),104,-62.6% (inactive),108,-0.428 (inactive),6e-06 (inactive),0.00326 (inactive),-21.1% (inactive),-51.1% (inactive)
Cc1ccccc1-n1c(=O)c2ccccc2n2nnnc12,789,-6.4% (inactive),-0.5% (inactive),125,-23.1% (inactive),103,-0.517 (inactive),2.5e-05 (inactive),0.00577 (inactive),-17% (inactive),-4.05% (inactive)
Cc1cccc(-n2ncc3c(NCc4cccnc4)ncnc32)c1,670,-21.7% (inactive),9.2% (inactive),101,-18.5% (inactive),119,-0.555 (inactive),-3.3e-05 (inactive),0.00696 (inactive),-49.1% (inactive),-205% (inactive)
